Compounds with a hit are over-represented: about 17% of the library has one in this group of screens.
TDP1 cell noCPT: qHTS for Inhibitors of human tyrosyl-DNA phosphodiesterase 1 (TDP1): qHTS in cells in absence of CPT; AID 686978, 2013; Potency, µM (highest dose often 46.2 µM), usual class: inhibitors; DT40 Tdp1-/- hTDP1 cells, no CPT, ATP luminescence, 48 h; actives 15% (n = 420,000); also: nearly all actives have a fitted effect of over 55% in size
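DT40 Tdp1-/-;hTDP1 cells, no CPT (DMSO vehicle only), 400 cells/well; compounds pin-transferred; ≥48 hr, 37 °C; CellTiter-Glo 30 min RT dark, luminescence read.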
ClpP mod: qHTS Assay for Activators of ClpP | actives 1.9% (n = 340,000) | purified B. subtilis ClpP, FRET peptide cleavage, 20 min | AID 651965, 2013 | Potency, µM (top dose mostly 57.5 µM) | ATP-dependent Clp protease proteolytic subunit (Bacillus subtilis (strain 168)), P80244; active = well fitted falling curve with a large enough effect; inconclusive = small, poorly fitted or top-dose-only effect; inactive = no such curve, though single readings can be large or run the other way; also: the source files actives as falling curves though it sought activators and does not explain the sign; nearly all actives have a fitted effect of over 65% in size
Target sequence (P80244 whole entry, looked up): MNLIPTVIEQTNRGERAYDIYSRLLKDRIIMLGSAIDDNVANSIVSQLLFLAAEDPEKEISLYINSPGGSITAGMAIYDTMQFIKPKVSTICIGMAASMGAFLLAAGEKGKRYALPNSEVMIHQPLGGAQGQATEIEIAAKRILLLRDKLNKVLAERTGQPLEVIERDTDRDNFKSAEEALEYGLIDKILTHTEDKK
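FRET quenching reversal measured ClpP activation: 10 microg/mL B. subtilis ClpP at pH 8 with the FRET-FV decapeptide, read at 430 nm after 320 nm excitation. The 20-min minus 0-min signal was scaled between DMSO/no-enzyme wells and ADEP (5.8 microM final).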
TDP1 cell CPT: growth inhibition of DT40 Tdp1-/-;hTDP1 cells with camptothecin (screen for TDP1 inhibitors) | chicken DT40 Tdp1-/-;hTDP1 cells + 20 nM CPT, ATP luminescence, 48 h | actives 12% (n = 420,000) | Potency, µM (series often up to 46.2 µM), usual class: inhibitors | AID 686979; also: nearly all actives have a fitted effect of over 55% in size
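Chicken DT40 Tdp1-/- cells complemented with human TDP1, 400 cells/well, exposed to compounds plus 20 nM camptothecin for at least 48 h at 37 C; viability read as ATP content by CellTiter-Glo luminescence.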
TDP1 inh: inhibitors of human tyrosyl-DNA phosphodiesterase TDP1; Q9NUW8; recombinant TDP1, AlphaScreen DNA substrate cleavage; Potency, µM (top dose mostly 130 µM), usual class: inhibitors; actives 0.28% (n = 350,000); AID 485290; also: nearly all actives have a fitted effect of over 40% in size
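Here, a 5' biotin and 3' phosphotyrosine-FITC DNA oligonucleotide reports Tdp1 activity: intact substrate bridges AlphaScreen beads, while cleavage leaves a 3' phosphate and drops signal. All incubations at room temperature.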
Large screens that a line does not name were inactive. Unless noted, calls follow the shape of the dose curve; as a rule, active = well fitted curve in the direction sought with a large enough effect; inconclusive = small, poorly fitted or top-dose-only effect, or another doubt; inactive = no such curve, though single readings can be large; an effect the other way counts as inactive or inconclusive.

CC(=O)C(Sc1ncnc2sc3c(c12)CCCC3)C(C)=O	TDP1 cell noCPT inconclusive, TDP1 cell CPT 13µM
Cc1ccc(N/N=C(\C#N)C(=O)c2ccsc2)cc1	TDP1 cell noCPT inconclusive, TDP1 cell CPT inconclusive
O=c1c2c3c(sc2nc(NCCO)n1CCc1ccccc1)CCCCC3	TDP1 cell noCPT 4.11µM, TDP1 cell CPT 5.8µM
Oc1ccc(C[C@H]2CNC(=S)N2CC2CCCN2C[C@H](Cc2ccccc2)N2C[C@H](Cc3ccc(O)cc3)N(CC3CCCCC3)C2=S)cc1 (stereo partly drawn)	TDP1 cell noCPT 21µM, TDP1 cell CPT inconclusive (no result: TDP1 inh)
O=C(Nc1nnc(C2=COCCO2)o1)c1ccc([N+](=O)[O-])cc1	TDP1 cell noCPT inconclusive, TDP1 cell CPT inconclusive
O=C(NCC1CCOCC1)C1Cc2c(-c3ccccc3Oc3ccccc3)ccnc2O1 (stereo not drawn)	TDP1 cell noCPT inconclusive, TDP1 cell CPT inconclusive (no result: TDP1 inh)
O=C(COc1ccc(F)cc1)NCCN1CCCC1	none (no result: TDP1 inh)
CCc1cc(=O)oc2c3c(c(Cl)cc12)OCN(Cc1cccc(OC)c1)C3	none
O=c1c(-c2ccco2)[n+]([O-])c2ccccc2n1OCc1ccccc1	TDP1 cell noCPT 12µM, TDP1 cell CPT 12µM
CCC(C)(C)NC(=O)C(c1ccc(OC)cc1)N(Cc1cccs1)C(=O)CCC(=O)Nc1cc(C)on1 (stereo not drawn)	TDP1 cell noCPT inconclusive, TDP1 cell CPT 18.4µM
Cc1cc(NS(=O)(=O)c2ccc(NC(=O)C(C)Oc3ccc4c(C)cc(=O)oc4c3)cc2)no1 (stereo not drawn)	ClpP mod 25.1µM
COC(=O)CCSCC(=O)N1N=C(c2ccc(Br)cc2)CC1c1cccc(OC)c1OC (stereo not drawn)	TDP1 cell noCPT inconclusive, TDP1 cell CPT inconclusive (no result: ClpP mod)
CC(=O)N(C)c1ccc(N=C2C(=O)Nc3ccccc32)cc1	none (no result: TDP1 inh)
CC(C)(C)C1CCc2nc(NC(=O)COc3ccc(F)cc3)sc2C1 (stereo not drawn)	TDP1 cell noCPT 20.6µM, TDP1 cell CPT inconclusive
CCOC(=O)NN1C(=O)c2ccccc2NC1c1ccccc1 (stereo not drawn)	ClpP mod 31.6µM
O=[N+]([O-])c1cc(S(=O)(=O)Nc2ccc(Cl)cc2)ccc1N/N=C/c1ccncc1	TDP1 cell noCPT 5.8µM, TDP1 cell CPT inconclusive (no result: ClpP mod)
CCOC(=O)N1CCN(C(=O)CSc2cc(C)nc3c(-c4ccccc4OC)c(C)nn23)CC1	TDP1 cell noCPT 16µM, TDP1 cell CPT 23µM
CC(C)N1C(=O)c2ccccc2NC(=O)C1C(=O)NCc1cccc(C(F)(F)F)c1 (stereo not drawn)	TDP1 cell noCPT inconclusive, TDP1 cell CPT inconclusive (no result: TDP1 inh)
COc1c(Cl)cc(Cl)cc1C(=O)Nc1ccc(NC(=O)c2cccs2)cc1	TDP1 cell noCPT 16µM, TDP1 cell CPT inconclusive
COCc1c(C(=O)N2CC3CCC2C3)cnn1-c1nccc(-c2ccccc2OC)n1 (stereo not drawn)	none (no result: ClpP mod, TDP1 inh)
CC(=O)c1cccc(NC(=O)Cn2c(-c3cncs3)nc3ccccc32)c1	TDP1 cell noCPT inconclusive
CC(C)c1ccc(NC(=O)C2CCCN(S(=O)(=O)c3cccc4nsnc34)C2)cc1 (stereo not drawn)	TDP1 cell noCPT 10.3µM, TDP1 cell CPT 4.61µM
COc1ccccc1N1CCN(S(=O)(=O)c2c(C)sc3ncn(CC(=O)NCCN(C)C)c(=O)c23)CC1	none
CSCC[C@@H]1NC(=O)C/C=C\[C@@H](C)COC(=O)[C@H](C)COC1=O	none (no result: TDP1 cell noCPT, ClpP mod, TDP1 cell CPT)
COc1ccc(CCNC(=O)c2ccc(CNc3nc(=S)[nH]c4ccccc34)cc2)cc1OC	TDP1 cell noCPT inconclusive, TDP1 cell CPT 15µM (no result: ClpP mod)
NCCNc1ccc(C(=O)N2c3ccccc3Sc3ccccc32)cc1[N+](=O)[O-]	TDP1 cell noCPT 18µM, TDP1 cell CPT 18µM (no result: TDP1 inh)
Cc1ccc(NC(=O)C2(C)CCN2Cc2ccccc2OC(F)F)cc1 (stereo not drawn)	TDP1 cell noCPT inconclusive, TDP1 cell CPT inconclusive (no result: TDP1 inh)
O=C(c1ccc(S(=O)(=O)NCC2CCCO2)cc1)N1CCN(c2cccc(Cl)c2)CC1 (stereo not drawn)	TDP1 cell noCPT 14.6µM, TDP1 cell CPT 14.6µM
COc1cc(-c2noc(C)c2C(=O)NCc2ccc(C)o2)cc(OC)c1OC	TDP1 cell noCPT inconclusive, TDP1 cell CPT inconclusive
O=S(=O)(c1ccc(Br)s1)N1CCN(c2ccnc3cc(Cl)ccc23)CC1	TDP1 cell noCPT 18µM, TDP1 cell CPT inconclusive (no result: ClpP mod)
CCC1CN(CCC(=O)N2CCCN(C(=O)c3ccco3)CC2)Cc2cc(OC)ccc2O1 (stereo not drawn)	none (no result: ClpP mod, TDP1 inh)
O=C(CCc1ccccc1)NC(=S)Nc1ccc(S(=O)(=O)N2CCOCC2)cc1	TDP1 cell noCPT 16.4µM, ClpP mod 10µM, TDP1 cell CPT inconclusive
COc1ccc(-c2c(NC(=O)C(C)C)n(C)c3ccccc3c2=O)cc1	ClpP mod 28.2µM
CNC(=O)c1ccc2c(c1)N(Cc1cc(C)ccc1C)C(=O)c1ccccc1S2	TDP1 cell noCPT inconclusive, TDP1 cell CPT inconclusive
CC(=O)NC(Cc1c(F)c(F)c(F)c(F)c1F)C(=O)NCC(N)C(=O)c1ccccc1 (stereo not drawn)	TDP1 cell noCPT 20µM, TDP1 cell CPT inconclusive (no result: TDP1 inh)
COc1ccc(CN2C(=O)Cc3c2nc(N)c2c(N)nc(N4CCOCC4)c(C#N)c32)cc1	TDP1 cell noCPT 21µM, TDP1 cell CPT 15µM (no result: TDP1 inh)
O=[N+]([O-])c1ccc(Nc2ccc(F)cc2)nc1	TDP1 cell noCPT inconclusive, ClpP mod inconclusive, TDP1 cell CPT inconclusive
CC(C)c1ccc(NC(=O)/C(C#N)=C/c2ccncc2)cc1	TDP1 cell noCPT inconclusive, TDP1 cell CPT inconclusive
O=C(NC1CCCC1)C(c1ccncc1)N(C(=O)Cc1cccs1)c1ccc(F)cc1 (stereo not drawn)	TDP1 cell noCPT inconclusive
CC(=O)c1ccc(NC(=O)CC23CC4CC(C2)CC(n2nnc(C)n2)(C4)C3)cc1	TDP1 cell noCPT 13µM, TDP1 cell CPT inconclusive (no result: ClpP mod)
Cc1ccccc1Cn1c(COc2ccc(Cl)cc2)nc2ccccc21	TDP1 cell noCPT 13µM, TDP1 cell CPT inconclusive (no result: TDP1 inh)
CCc1nc2ccc(C(=O)NCCc3ccc(OC)cc3OC)cc2nc1CC	TDP1 cell noCPT 18µM, ClpP mod 32µM, TDP1 cell CPT 26µM
COc1ccccc1-c1ccc(/C=C2/C=C(CC(C)C)OC2=O)o1	TDP1 cell noCPT inconclusive, ClpP mod 35µM
CCOC(=O)c1c(C)oc2c1cc(NS(=O)(=O)c1ccc(C(=O)O)cc1)c1ccccc12	none (no result: ClpP mod)
CCN(CC(=O)Nc1ccc(NC(C)=O)cc1)C(=O)/C=C/c1cn(-c2ccccc2)nc1-c1ccc(F)cc1	none (no result: TDP1 inh)
COC(=O)CNC(=O)N1CCN(S(=O)(=O)c2ccc3c(ccn3C)c2)CC1	none (no result: TDP1 cell noCPT, TDP1 cell CPT)
O=C1NC(=S)S/C1=C\C=C\c1ccc([N+](=O)[O-])o1	TDP1 cell noCPT 2.31µM, TDP1 cell CPT 1.64µM (no result: ClpP mod, TDP1 inh)
CCCCN(C)c1nc2c(S(=O)(=O)c3ccc(CC)cc3)nnn2c2ccc(Cl)cc12	TDP1 cell noCPT 10µM, TDP1 cell CPT 12µM
N#Cc1c2n(c3c(=O)n(Cc4ccccc4Cl)cnc13)CCCCC2	TDP1 cell noCPT inconclusive, TDP1 cell CPT 18µM
COc1ccc2nc(NC(=O)c3nc(SCc4ccccc4F)ncc3Cl)sc2c1	none
CCOc1ccc(-n2cc(-c3ccccc3)c3c(Nc4cccc(F)c4)ncnc32)cc1	none
CC1CCCN(c2nc3c(c(=O)[nH]c(=O)n3C)n2Cc2ccccc2Cl)C1 (stereo not drawn)	TDP1 cell noCPT inconclusive, TDP1 cell CPT 15µM
CC(=O)N1CCc2c(sc(NC(=O)C3CCN(S(=O)(=O)c4cccs4)CC3)c2C(N)=O)C1	none (no result: ClpP mod)
CCCn1nc(NC(=O)c2cccc(Cl)c2)c2cc3cccc(C)c3nc21	TDP1 cell CPT inconclusive
O=C(OC[C@@H](O)CO)c1ccccc1Nc1ccnc2cc(Cl)ccc12	none (no result: TDP1 cell noCPT, ClpP mod, TDP1 cell CPT)
